Over roughly 33,000 sequences, “normalized occupancy” has its median near 0.075; the highest 2% begin near 0.095. What follows is part of a selection rich in the highest values, with near analogues and random picks from the rest.

Sequence of MaxL homodimer (P61244 whole entry): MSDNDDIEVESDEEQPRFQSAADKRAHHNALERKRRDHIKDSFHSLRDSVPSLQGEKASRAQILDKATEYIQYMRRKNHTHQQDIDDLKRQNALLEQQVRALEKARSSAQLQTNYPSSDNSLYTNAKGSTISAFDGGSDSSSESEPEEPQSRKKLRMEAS

In this assay the target is MaxL homodimer (Homo sapiens, UniProt P61244 1-160). As to the kind of experiment: universal protein-binding microarray (PBM); PBS-based mixture, 10 nM His-tagged protein dimer, 2% milk, 200 ng/uL BSA, 50 ng/uL salmon testes DNA, 0.02% TX-100; detection with Alexa 488 anti-His antibody;; high values mean tight binding. The conditions noted are these: protein: recombinant; tags: C-terminal His-tag (pET21a); chain copies: 2; dsDNA, one strand shown. An outline of the steps:
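His-tagged protein dimer at 10 nM was incubated on Agilent 4 x 44 K arrays with the 'all 10-mer' universal design. Bound protein was tagged with 10 ng/μL fluorophore-conjugated anti-His antibody, and arrays were scanned on a GenePix 4400A. Binding occupancy for each 8-mer is its fluorescence intensity normalised to the highest-ranked 8-mer's intensity.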
For the sequence AGGCTCAT, the binding signal stood at 0.0751 normalized occupancy. TCGTGCAA: the binding signal came out at 0.0766 normalized occupancy. The figure for AGTGCTCA is 0.0761 normalized occupancy; for CGCATGAC it is 0.105 normalized occupancy. As to CCGCTTAC, the binding signal was 0.0724 normalized occupancy. The figure for CACACGTC is 0.0858 normalized occupancy; for AGAGATTC it is 0.0757 normalized occupancy; for GTGTGAGA it is 0.0806 normalized occupancy. For ACCACGCT, the binding signal came out at 0.123 normalized occupancy.

Take CAGGCATG: the binding signal is 0.0964 normalized occupancy. Regarding CTGTGGCA, the binding signal stood at 0.0739 normalized occupancy.

With AACATGTC, the binding signal is 0.087 normalized occupancy. As to ATGAGGGC, the binding signal was 0.0956 normalized occupancy. The figure for CCGTCATC is 0.0727 normalized occupancy; for ACCATATC it is 0.0845 normalized occupancy; for AGGACCAT it is 0.0823 normalized occupancy. The figure for AACCACGA is 0.0902 normalized occupancy. Take CCCCCACG: the binding signal turned out to be 0.0958 normalized occupancy. GCACCTGC: the binding signal was found to be 0.0846 normalized occupancy. The figure for CAGCACGC is 0.0982 normalized occupancy; for CTTCATGC it is 0.0794 normalized occupancy. The figure for AGCGTTGG is 0.0764 normalized occupancy.

For the sequence AAAGCGTT, the binding signal came to 0.0746 normalized occupancy. Turning to GCATGTCA, the binding signal came to 0.0972 normalized occupancy. Consider GATCATGC, for which the binding signal was found to be 0.101 normalized occupancy. The figure for AAGCCATC is 0.0756 normalized occupancy; for CCACATTC it is 0.0852 normalized occupancy; for CGGCATAC it is 0.0757 normalized occupancy. The figure for AAGTCATT is 0.0758 normalized occupancy; for ATCATGTC it is 0.0895 normalized occupancy. The figure for ACATTGAA is 0.0824 normalized occupancy.

AGGCACGC: the binding signal amounted to 0.0914 normalized occupancy. In the case of ACGTATTA, the binding signal was 0.0818 normalized occupancy. As to ACGGCACC, the binding signal turned out to be 0.0742 normalized occupancy. For CATACACA, the binding signal is 0.0892 normalized occupancy. The figure for ACGCGTAA is 0.0882 normalized occupancy.

Consider AATTACAG, for which the binding signal amounted to 0.0778 normalized occupancy. The figure for TACGGGCA is 0.0723 normalized occupancy; for ACCATGGC it is 0.0734 normalized occupancy; for GATGTAGA it is 0.0799 normalized occupancy. The figure for ACACGTCG is 0.0849 normalized occupancy; for CCATGGTC it is 0.0849 normalized occupancy. Regarding CATCCACG, the binding signal was determined as 0.108 normalized occupancy. The figure for GACCTTGA is 0.0732 normalized occupancy.

As for CCCACCCC, the binding signal came out at 0.0962 normalized occupancy. As for AACCTACT, the binding signal worked out at 0.074 normalized occupancy. In the case of ACACCACA, the binding signal is 0.083 normalized occupancy.

In the case of AGGCATTC, the binding signal came out at 0.0762 normalized occupancy. As for CATAATTA, the binding signal was 0.0816 normalized occupancy. As for CGCATGGA, the binding signal worked out at 0.106 normalized occupancy.

Consider CATGTACA, for which the binding signal worked out at 0.0958 normalized occupancy.

Turning to TCAACTAA, the binding signal was 0.0725 normalized occupancy. The figure for AGGTTCTA is 0.0755 normalized occupancy; for GTGGAAAA it is 0.0879 normalized occupancy; for CTGAATCC it is 0.0737 normalized occupancy. The figure for AACCTCTA is 0.0738 normalized occupancy; for GTGGACCA it is 0.0775 normalized occupancy; for CACAAGAG it is 0.0792 normalized occupancy. The figure for CTTCACCA is 0.085 normalized occupancy. For the sequence AATGCAAC, the binding signal is 0.0776 normalized occupancy. The figure for AGTCGTGA is 0.0749 normalized occupancy; for AAAACGTT it is 0.0743 normalized occupancy. On to ATCATTCG, for which the binding signal was 0.0804 normalized occupancy. With CAGCATAG, the binding signal was 0.0739 normalized occupancy.

CCACATGC: the binding signal came out at 0.163 normalized occupancy. For the sequence ACACGAGT, the binding signal is 0.0979 normalized occupancy. The figure for ATGGCAGG is 0.0815 normalized occupancy. Consider CATGTTGC, for which the binding signal turned out to be 0.0999 normalized occupancy.

For TCTTCGCA, the binding signal stood at 0.0796 normalized occupancy. Take TAATTGTA: the binding signal was determined as 0.0773 normalized occupancy. On to ACGCACGC, for which the binding signal is 0.109 normalized occupancy. The figure for AACCCGAG is 0.0727 normalized occupancy. The figure for ATAGACCC is 0.0762 normalized occupancy; for AGACGTGA it is 0.0821 normalized occupancy; for TCTGTTAA it is 0.0739 normalized occupancy.

On to AATTCGAG, for which the binding signal stood at 0.0732 normalized occupancy.

Turning to CACACACA, the binding signal amounted to 0.087 normalized occupancy. As to ATCTAGTG, the binding signal worked out at 0.078 normalized occupancy. Consider AGGACATA, for which the binding signal stood at 0.0758 normalized occupancy. For the sequence CACGTGGC, the binding signal stood at 0.837 normalized occupancy. As for AGCACATC, the binding signal came to 0.0841 normalized occupancy.

On to AGAGCGTA, for which the binding signal came out at 0.0758 normalized occupancy. As for CGCATTCA, the binding signal worked out at 0.0752 normalized occupancy. The figure for AAACATGG is 0.0874 normalized occupancy; for ATCCACGC it is 0.109 normalized occupancy. In the case of ACATGCCT, the binding signal was 0.0828 normalized occupancy. With ATGTGCGG, the binding signal came out at 0.104 normalized occupancy.

AAGTGGCT: the binding signal was 0.072 normalized occupancy. The figure for GCCCACGC is 0.0978 normalized occupancy; for AAATGTAG it is 0.0793 normalized occupancy. The figure for ATCCACAA is 0.077 normalized occupancy; for ACCGTGCT it is 0.0773 normalized occupancy. Regarding CCACGCCA, the binding signal turned out to be 0.0991 normalized occupancy. As to AAATACAA, the binding signal was 0.076 normalized occupancy. In the case of AGCGTTCA, the binding signal is 0.0757 normalized occupancy. The figure for AACACATA is 0.0823 normalized occupancy; for AAACGTCG it is 0.0737 normalized occupancy. ACAGGTTG: the binding signal was 0.0821 normalized occupancy. The figure for GGCGTGTA is 0.0895 normalized occupancy; for GTGTGGTA it is 0.0868 normalized occupancy; for AAGAATTG it is 0.0747 normalized occupancy. Turning to CTATAGTA, the binding signal turned out to be 0.0737 normalized occupancy. The figure for CCGTCTAA is 0.0757 normalized occupancy; for ACGCATGG it is 0.136 normalized occupancy.

Turning to ACGATTAG, the binding signal is 0.0719 normalized occupancy. With AACCATGC, the binding signal was found to be 0.106 normalized occupancy. Take ACATGCTG: the binding signal worked out at 0.124 normalized occupancy. The figure for ACAACACG is 0.0955 normalized occupancy; for ACGACGTA it is 0.0786 normalized occupancy. CACCTGGG: the binding signal amounted to 0.0841 normalized occupancy. For the sequence GAAGTTAC, the binding signal was determined as 0.0721 normalized occupancy.

With ACGCGCGC, the binding signal was 0.0821 normalized occupancy. The figure for TCATTGCA is 0.0829 normalized occupancy. The figure for CCTCGTGC is 0.133 normalized occupancy. On to CACGGCAC, for which the binding signal was 0.078 normalized occupancy. The figure for AGCGTTAC is 0.0823 normalized occupancy.

For ATGGCACG, the binding signal was 0.0985 normalized occupancy.

With AATGCAGA, the binding signal stood at 0.0752 normalized occupancy. The figure for CCACATGG is 0.227 normalized occupancy. As to ACCGCTAC, the binding signal is 0.0748 normalized occupancy. The figure for ACGCACCT is 0.0799 normalized occupancy.

Regarding AGCATGCC, the binding signal was found to be 0.112 normalized occupancy. The figure for AAGGAAAG is 0.0804 normalized occupancy; for CAACGCGA it is 0.0767 normalized occupancy. Consider ACCATGTA, for which the binding signal is 0.0876 normalized occupancy. The figure for CATATGGC is 0.0994 normalized occupancy; for ACCATGAA it is 0.0755 normalized occupancy.

Turning to CCACATAG, the binding signal is 0.0803 normalized occupancy.

TCTAGCCA: the binding signal came to 0.0723 normalized occupancy. On to ATATGCTG, for which the binding signal was found to be 0.0875 normalized occupancy.

Take GCATGCCA: the binding signal is 0.108 normalized occupancy. The figure for CGCACTGA is 0.0735 normalized occupancy; for ATGTGGGC it is 0.0919 normalized occupancy. The figure for GCATGGTA is 0.106 normalized occupancy; for AACGCCTG it is 0.0733 normalized occupancy; for ACGTGCAA it is 0.098 normalized occupancy. Regarding CCGTGTAC, the binding signal came out at 0.0796 normalized occupancy. For the sequence AACATCAC, the binding signal is 0.0837 normalized occupancy.

Take CTCATGTA: the binding signal turned out to be 0.0936 normalized occupancy.

On to GCATGACA, for which the binding signal is 0.088 normalized occupancy. The figure for CTCGTGAC is 0.104 normalized occupancy; for CGCGCGCA it is 0.075 normalized occupancy; for ATCCCACG it is 0.093 normalized occupancy.

On to TCCCTCCA, for which the binding signal was determined as 0.075 normalized occupancy. The figure for CATACACG is 0.097 normalized occupancy. The figure for ACGCCATG is 0.102 normalized occupancy; for TCGACAGA it is 0.0736 normalized occupancy.

In the case of ATTGTAAC, the binding signal was found to be 0.0837 normalized occupancy.

In the case of CACGCGTG, the binding signal was 0.17 normalized occupancy. Regarding CGCCACGA, the binding signal is 0.0799 normalized occupancy. The figure for GACGCGTA is 0.0737 normalized occupancy. For GACCATGA, the binding signal worked out at 0.0823 normalized occupancy. Consider AAGTGTAT, for which the binding signal is 0.0806 normalized occupancy.

Regarding TCACTTAA, the binding signal turned out to be 0.078 normalized occupancy. The figure for CGCGCGAG is 0.0787 normalized occupancy; for ACCATGGT it is 0.0862 normalized occupancy; for ACACGTCT it is 0.0781 normalized occupancy. As to CGTGCACG, the binding signal was 0.123 normalized occupancy. Take ACATCAGT: the binding signal came out at 0.0736 normalized occupancy.

On to AAACAGCA, for which the binding signal worked out at 0.0759 normalized occupancy. The figure for AAAGTGAA is 0.0782 normalized occupancy; for CATGCCAA it is 0.0927 normalized occupancy. The figure for AGGCACAC is 0.0801 normalized occupancy; for ATTCTACC it is 0.0801 normalized occupancy. On to GCCTGCCA, for which the binding signal was 0.072 normalized occupancy. The figure for AATGTGTA is 0.0864 normalized occupancy; for AGACACAT it is 0.0849 normalized occupancy. Take AGTCACAT: the binding signal was determined as 0.101 normalized occupancy. On to ACGCACTA, for which the binding signal was 0.0766 normalized occupancy. Take AGGTGGGG: the binding signal is 0.0822 normalized occupancy.

For the sequence CCCACAAA, the binding signal amounted to 0.075 normalized occupancy.

Turning to CAGCGTCA, the binding signal is 0.0719 normalized occupancy.

(Values after paper PMC4242493, “Sequence specificity incompletely defines the genome-wide occupancy of Myc”.)
